# About 1,400 (93%) of roughly 1,500 compounds were called active. No rule for the calls is given here. The set was probably picked from earlier hits. A selection follows. Measured potencies and affinities stand elsewhere.
# Test: viability of PTEN-deleted HCT116 cells – cell-based, HCT116 PTEN knockout, dose response (AID 1047)
# Settings: CellTiter-Glo, 60 h; series mostly up to 30 µM; viability: at the top concentration
row,Compound,viability
1,CCCNC(=O)OC[C@H]1O[C@H](CCO/N=C/[C@@H](NS(=O)(=O)c2ccc(C)cc2)[C@H](C)/C=C/CC(=O)OC)C=C[C@@H]1Oc1ccc(OC)cc1,80.8% (inactive)
2,Cc1nn(C(=O)N2CCOCC2)c(C)c1C,102% (inactive)
3,CCN1CCN(Cc2ccc(OCc3ccccc3)cc2)CC1,96.5% (inactive)
4,O=C(Nc1cccc(C(F)(F)F)c1)/C(=C\c1ccco1)NC(=O)c1cccs1,84.9% (inactive)
5,CSc1n[nH]c(NCc2cccs2)n1,97.2% (inactive)
6,Nc1nnc(SCc2ccc(Cl)cc2)s1,89.9% (inactive)
7,COC(=O)c1cc(OC)c(OC)cc1NC(=O)c1ccccc1,96.4% (inactive)
8,C=CCNC(=O)c1ccccc1NC(=O)c1ccccc1C,92.4% (inactive)
9,CN1CCN(c2nc(N3CCN(c4ccccc4)CC3)ncc2F)CC1,81.6% (inactive)
10,O=C(c1ccc2c(=O)n(CC3CCCO3)c(=S)[nH]c2c1)N1CCN(c2ccccc2)CC1 (stereo not given),94% (inactive)
11,Cc1ccc(CNc2ccc(O)cc2)cc1,98.5% (inactive)
12,OC1(c2cccc(C(F)(F)F)c2)CCN(c2ccc(-c3ccccc3)nn2)CC1,92.9% (inactive)
13,COc1cc2c(cc1OC)C1(Nc3c-2c(C)nn3-c2ccccc2)C(=O)Nc2ccccc21 (stereo not given),91.2% (inactive)
14,CCOc1ccccc1NC(=O)Cn1cnc2c(nnn2-c2cccc(OC)c2)c1=O,96.3% (inactive)
15,O=C(COc1ccc(/C=N/NC(=O)c2cc3ccccc3o2)cc1Cl)Nc1ccccc1,87.9% (inactive)
16,O=C(NCc1ccc2c(c1)OCO2)c1ccc2c(c1)C(=O)N(CC1CCCO1)C2=O (stereo not given),98.1% (inactive)
17,CCOC(=O)C1=C(C)NC(=S)N(C(C)=O)C1c1ccc(Cl)cc1 (stereo not given),82.1% (inactive)
18,CCC(Sc1nc2sc(C(=O)OC)c(C)c2c(=O)n1N)C(=O)N(CC)CC (stereo not given),89.6% (inactive)
19,N#CC(c1ccc(Cl)nn1)c1ccc(Cl)cc1Cl (stereo not given),90.3% (inactive)
20,COc1ccc(CCN2C(=O)CN(Cc3ccccc3)CC2=O)cc1OC,89.9% (inactive)
21,CC(=O)c1c(C)nc(-c2ccc(Cl)cc2Cl)n1O,103% (inactive)
22,CCOC(=O)Nc1ccc(C)cc1Br,100% (inactive)
23,Cc1cc2ncn(C(=O)N3CCC(C)CC3)c2cc1C,104% (inactive)
24,Cc1cc(NC(=O)CSc2nc(-c3cccnc3)ccc2C#N)no1,106% (inactive)

row,Compound,viability
1,O=C(CSc1nnc(-c2ccccc2Cl)o1)Oc1ccc(Br)cc1,98.8% (inactive)
2,Cc1cccc(CS(=O)(=O)c2nnc([C@H](Cc3ccccc3)NC(=O)OC(C)(C)C)o2)c1,93.7% (inactive)
3,O=C(Nc1cccc(C(F)(F)F)c1)C12CC3CC(CC(C3)C1)C2,89.8% (inactive)
4,Cc1cc(NC(=O)CN2CCN(c3ccc(O)cc3)CC2)no1,86.1% (inactive)
5,Cc1ccc(C(=O)c2coc3c2C(=O)C(=O)c2ccccc2-3)cc1,96.7% (inactive)
6,COCCN1C(=O)c2oc3ccccc3c(=O)c2C1c1ccc(OC)c(OC)c1 (stereo not given),84.9% (inactive)
7,O=C(NC(=S)Nc1ccc2c(c1)OCO2)c1ccc(Cl)cc1,83.4% (inactive)
8,CCN(CC)c1ccc(N=Cc2ccc(N(CC)CC)cc2O)cc1,95.8% (inactive)
9,Cc1ccc(C(=O)Nc2ccccc2C(=O)NC(C(=O)O)C(C)C)cc1 (stereo not given),95.5% (inactive)
10,Cc1cc(NS(=O)(=O)c2ccccc2)cc(Cl)c1O,93.7% (inactive)
11,O=C(Nc1cccc2ccccc12)N1CCN(Cc2ccc3c(c2)OCO3)CC1,97.6% (inactive)
12,CCCCn1c(=NC(=O)c2ccco2)c(C(=O)OCC)cc2c(=O)n3ccccc3nc21,72.2% (inactive)
13,CS(=O)(=O)c1nc(-c2cccs2)cc(C(F)(F)F)n1,97.9% (inactive)
14,O=C(NCc1ccc(F)cc1)C1C2C=CC3(CN(Cc4cccnc4)C(=O)C13)O2 (stereo not given),102% (inactive)
15,COCCNC(=O)NC1(C(F)(F)F)Oc2ccc(Cl)cc2O1 (stereo not given),87.3% (inactive)
16,Cc1c(Cl)ccc2sc(NC(=O)CN3C(=O)c4ccccc4C3=O)nc12,103% (inactive)
17,COc1ccc(S(=O)(=O)CCC(=O)N(C)c2ccc(OC)cc2OC)cc1,81.1% (inactive)
18,CCCCN(C)C(=O)C1CCC(=O)N(c2cc(OC)c(OC)c(OC)c2)C1c1ccc(OC)cc1 (stereo not given),94.9% (inactive)
19,CCCCS/C(N)=N/N=C/c1ccccc1O,90.8% (inactive)
20,N/C(=N\c1nc(C(F)(F)F)cc(=O)[nH]1)Nc1ccc(Cl)cc1,91.2% (inactive)
21,COc1ccc(N2CCN(C(c3cc(OC)ccc3OC)c3nnnn3CC3CCCO3)CC2)cc1 (stereo not given),86.8% (inactive)
22,N/C(=N\OC(=O)C12CC3CC(CC(C3)C1)C2)c1ccccc1,86.5% (inactive)
23,Cc1cc(C)c2c(=O)n(CC(=O)N3CCC(Cc4ccccc4)CC3)sc2n1,95.1% (inactive)
24,COC(=O)CN1C(C)=Nc2ccc(Br)cc2C1c1ccccc1 (stereo not given),89.8% (inactive)

row,Compound,viability
1,CCCC/C(C)=N\NC(=O)CNS(=O)(=O)c1ccc([N+](=O)[O-])cc1,111% (inactive)
2,CCCC(=O)Nc1sc2c(c1C#N)CCCCC2,93.2% (inactive)
3,Oc1ccc(C=Nc2ccc3ncccc3c2)c(O)c1,86.3% (inactive)
4,CCCCN1C[C@H](O)[C@@H](O)[C@H](O)[C@H]1CO,92% (inactive)
5,COc1cccc2cc(C(=O)N(C)C)c(=O)oc12,89.8% (inactive)
6,CC1CCN(CC(=O)N2c3ccccc3CCc3ccccc32)CC1,94.3% (inactive)
7,CCOc1ccc(C2/C(=C(\O)c3c(C)[nH]c(C(=O)OC)c3C)C(=O)C(=O)N2CCN(C)C)cc1 (stereo not given),105% (inactive)
8,O=C(NCc1ccccn1)c1c(O)c2cccc3c2n(c1=O)CC3,88% (inactive)
9,COC(C)(C)[C@H](O)COc1c2ccoc2cc2oc(=O)ccc12,97.6% (inactive)
10,Nc1c(NCCN2CCOCC2)c2ccccc2oc1=O,88.3% (inactive)
11,O=C(Nc1cccc(-c2nnc(-c3ccccc3)o2)c1)C1CCCCC1,94% (inactive)
12,COc1ccc(C(C)=O)cc1CSc1nc2ccccc2o1,94% (inactive)
13,O=C(Nc1cccc2ccccc12)c1onc2c1CCCC2,94.1% (inactive)
14,CNC(=O)C1C(=S)NC(N)=C(C#N)C1c1ccccc1 (stereo not given),90.6% (inactive)
15,CC(C(=O)NC(=O)NCc1ccccc1)N1C(=O)c2ccccc2C1=O (stereo not given),98.9% (inactive)
16,CCOC(=O)c1c(-c2ccc(C)cc2)csc1NC(=O)/C(C#N)=C/c1ccc(O)c(OC)c1,93.9% (inactive)
17,CCN(CC)S(=O)(=O)c1ccc(NC2CCCc3ccccc32)nc1 (stereo not given),93.2% (inactive)
18,CCn1c(CNc2ccc(OC)cc2)nnc1SCC(=O)c1ccc(OC)cc1,86.7% (inactive)
19,Cc1ccc(C(=O)NCCc2nnc(SCC(=O)Nc3nc(-c4ccccc4)cs3)n2C)cc1,87.6% (inactive)
20,CCN(CC)c1ccc(NC2=C(Cl)C(=O)c3ccccc3C2=O)cc1,89.3% (inactive)
21,CCCC(=O)Nc1ccc(C)c(O)c1,87.6% (inactive)
22,CCn1c(Cc2ccc(OC)cc2)nnc1SCC(=O)Nc1cccc(C(=O)OC)c1,95.5% (inactive)
